# Reference: the supplement of paper PMC8728848
# The full list was thinned out, with the strongest signals kept by preference.
# Legend:
# Assay in all cases: glycan array binding signal (z-score within array); higher = stronger binding
# Details in all cases: glycan notation: IUPAC condensed, linker removed
# [1] = biological target: Gal(b1-4)GlcNAc(b1-3)Gal(b1-4)GlcNAc(b1-3)Gal(b1-4)GlcNAc(b1-3)Gal(b1-4)GlcNAc(b1-3)Gal(b1-4)GlcNAc(b1-3)Gal(b1-4)GlcNAc(b1-2)Man(a1-3)[Gal(b1-4)GlcNAc(b1-3)Gal(b1-4)GlcNAc(b1-3)Gal(b1-4)GlcNAc(b1-3)Gal(b1-4)GlcNAc(b1-3)Gal(b1-4)GlcNAc(b1-3)Gal(b1-4)GlcNAc(b1-2)Man(a1-6)]Man(b1-4)GlcNAc(b1-4)GlcNAc
# In short: (§1)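 Glycan array data came from 3228 arrays in the Consortium for Functional Glycomics database, and only arrays with an available protein sequence were kept. Glycan names were put into IUPAC-condensed notation, and columns mapping to the same glycan were averaged. The binding signal is a within-array Z-score, averaged across arrays of one protein sequence run at different concentrations or buffers and across linkers. A negative Z-score can be read as non-binding.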
# [2] = biological target: Gal(b1-4)GlcNAc(b1-6)Gal(b1-4)GlcNAc
# In short: as §1
# [3] = biological target: Gal(b1-4)GlcNAc(b1-6)[Gal(b1-4)GlcNAc(b1-3)]GalNAc
# In short: as §1
# Gal3S(b1-4)GlcNAc = biological target: Gal3S(b1-4)GlcNAc
# In short: as §1
# [4] = biological target: Gal3S(b1-4)[Fuc(a1-3)]Glc6S
# In short: as §1
# [5] = biological target: Gal3S(b1-4)[Fuc(a1-3)]GlcNAc
# In short: as §1
# Gal6S(b1-4)GlcNAc6S = biological target: Gal6S(b1-4)GlcNAc6S
# In short: as §1
# GalNAc(a1-3)GalNAc = biological target: GalNAc(a1-3)GalNAc
# In short: as §1
# [6] = biological target: GalNAc(b1-3)Gal(a1-4)Gal(b1-4)GlcNAc(b1-3)Gal(b1-4)Glc
# In short: as §1
# [7] = biological target: GalNAc(b1-3)Gal(a1-6)Gal(b1-4)Glc
# In short: as §1
# GalNAc3S(b1-4)GlcNAc3S = biological target: GalNAc3S(b1-4)GlcNAc3S
# In short: as §1
# Glc(a1-4)Glc = biological target: Glc(a1-4)Glc
# In short: as §1
# [8] = biological target: GlcNAc(a1-4)Gal(b1-4)GlcNAc(b1-3)Gal(b1-4)[Fuc(a1-3)]GlcNAc(b1-3)Gal(b1-4)[Fuc(a1-3)]GlcNAc
# In short: as §1
# [9] = biological target: GlcNAc(b1-3)Gal(b1-4)GlcNAc(b1-3)Gal(b1-4)GlcNAc(b1-2)Man(a1-3)[GlcNAc(b1-3)Gal(b1-4)GlcNAc(b1-3)Gal(b1-4)GlcNAc(b1-2)Man(a1-6)]Man(b1-4)GlcNAc(b1-4)GlcNAc
# In short: as §1
# [10] = biological target: GlcNAc(b1-3)Gal(b1-4)GlcNAc(b1-3)Gal(b1-4)GlcNAc(b1-3)Gal(b1-4)GlcNAc(b1-2)Man(a1-3)[GlcNAc(b1-3)Gal(b1-4)GlcNAc(b1-3)Gal(b1-4)GlcNAc(b1-3)Gal(b1-4)GlcNAc(b1-2)Man(a1-6)]Man(b1-4)GlcNAc(b1-4)GlcNAc
# In short: as §1
# [11] = biological target: GlcNAc(b1-4)[GlcNAc(b1-6)]GalNAc
# In short: as §1
# Kdn(a2-6)Gal(b1-4)GlcNAc = biological target: Kdn(a2-6)Gal(b1-4)GlcNAc
# In short: as §1
# [12] = biological target: Man(a1-2)Man(a1-3)[Man(a1-2)Man(a1-6)]Man(a1-6)[Man(a1-2)Man(a1-2)Man(a1-3)]Man
# In short: as §1
# [13] = biological target: Man(a1-2)Man(a1-3)[Man(a1-2)Man(a1-6)]Man(a1-6)[Man(a1-2)Man(a1-2)Man(a1-3)]Man(b1-4)GlcNAc(b1-4)GlcNAc
# In short: as §1
# [14] = biological target: Man(a1-2)Man(a1-6)[Man(a1-3)]Man(a1-6)[Man(a1-2)Man(a1-2)Man(a1-3)]Man
# In short: as §1
# [15] = biological target: Neu5Ac(a2-3)Gal(b1-3)GlcNAc(b1-2)Man
# In short: as §1
# [16] = biological target: Neu5Ac(a2-3)Gal(b1-3)GlcNAc(b1-6)GalNAc
# In short: as §1
# [17] = biological target: Neu5Ac(a2-3)Gal(b1-3)[Fuc(a1-4)]GlcNAc
# In short: as §1
# [18] = biological target: Neu5Ac(a2-3)Gal(b1-3)[GlcNAc(b1-6)]GalNAc
# In short: as §1
# [19] = biological target: Neu5Ac(a2-3)Gal(b1-3)[Neu5Ac(a2-6)]GlcNAc(b1-3)[Fuc(a1-3)[Gal(b1-4)]GlcNAc(b1-6)]Gal(b1-4)Glc
# In short: as §1
# [20] = biological target: Neu5Ac(a2-3)Gal(b1-4)GlcNAc(b1-3)Gal(b1-4)GlcNAc(b1-3)Gal(b1-4)GlcNAc(b1-2)Man(a1-3)[Neu5Ac(a2-3)Gal(b1-4)GlcNAc(b1-3)Gal(b1-4)GlcNAc(b1-3)Gal(b1-4)GlcNAc(b1-2)Man(a1-6)]GalNAc
# In short: as §1
# [21] = biological target: Neu5Ac(a2-3)Gal(b1-4)[Fuc(a1-3)]GlcNAc(b1-3)Gal(b1-4)[Fuc(a1-3)]GlcNAc(b1-3)Gal(b1-4)[Fuc(a1-3)]GlcNAc
# In short: as §1
# [22] = biological target: Neu5Ac(a2-3)Gal(b1-4)[Fuc(a1-3)]GlcNAc(b1-3)GalNAc
# In short: as §1
# Neu5Ac(a2-6)Gal(b1-4)Glc = biological target: Neu5Ac(a2-6)Gal(b1-4)Glc
# In short: as §1
# [23] = biological target: Neu5Ac(a2-6)Gal(b1-4)GlcNAc(b1-2)Man(a1-3)[Man(a1-6)]Man(b1-4)GlcNAc(b1-4)GlcNAc
# In short: as §1
binder,measurement,setting,value
EUL D1A second (Oryza sativa) (protein) GAATACTIGGVPVHTVRVFSAAGEDYCLTVRNGTACLAPKNPRDDYQHWIKDMRHSNKIRDEEGYPAFALVNKVTGEAIKHSTGQGHPVKLVPYNPEYQDESVLWTESKDVGKGFRCIRMVNNIYLNFDAFHGDKDHGGIHDGTEIVLWKWCEGDNQRWKILPWILEQKLISEEDLNSAVDHHHHHH,glycan array binding signal (z-score),[1],0.069
same,glycan array binding signal (z-score),[2],-0.144
same,glycan array binding signal (z-score),[3],-0.385
same,glycan array binding signal (z-score),Gal3S(b1-4)GlcNAc,0.255
same,glycan array binding signal (z-score),[4],2.74
same,glycan array binding signal (z-score),[5],2.4
same,glycan array binding signal (z-score),Gal6S(b1-4)GlcNAc6S,0.99
same,glycan array binding signal (z-score),GalNAc(a1-3)GalNAc,-0.302
same,glycan array binding signal (z-score),[6],-0.809
same,glycan array binding signal (z-score),[7],-0.495
same,glycan array binding signal (z-score),GalNAc3S(b1-4)GlcNAc3S,-0.9
same,glycan array binding signal (z-score),Glc(a1-4)Glc,0.317
same,glycan array binding signal (z-score),[8],2.44
same,glycan array binding signal (z-score),[9],0.61
same,glycan array binding signal (z-score),[10],0.539
same,glycan array binding signal (z-score),[11],-0.443
same,glycan array binding signal (z-score),Kdn(a2-6)Gal(b1-4)GlcNAc,-1.38
same,glycan array binding signal (z-score),[12],-0.985
same,glycan array binding signal (z-score),[13],1.93
same,glycan array binding signal (z-score),[14],0.706
same,glycan array binding signal (z-score),[15],3.06
same,glycan array binding signal (z-score),[16],-0.587
same,glycan array binding signal (z-score),[17],0.596
same,glycan array binding signal (z-score),[18],0.412
same,glycan array binding signal (z-score),[19],1.26
same,glycan array binding signal (z-score),[20],3.53
same,glycan array binding signal (z-score),[21],-0.112
same,glycan array binding signal (z-score),[22],2.61
same,glycan array binding signal (z-score),Neu5Ac(a2-6)Gal(b1-4)Glc,0.113
same,glycan array binding signal (z-score),[23],0.117
